Inconclusive results are not listed. Calls of active or inactive are those of the source. Calls follow the shape of the dose curve; as a rule, active = well fitted activation curve with a large enough effect; inconclusive = small, poorly fitted or top-dose-only effect; inactive = no such curve, though single readings can be large or run the other way.
Assay: qHTS Assay for Identifying a Potential Treatment of Ataxia-Telangiectasia: Secondary assay (no NCS) hit validation;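 also: phosphorylated KAP1 signal as a proxy for ATM-like kinase activity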; as to activation: 0% is about no effect
Conditions: A-T patient fibroblasts, AlphaLISA, no DNA damage added, 90 min; series mostly up to 76.9 µM; activation: at the top concentration
From the text: NIH Chemical Genomics Center [NCGC]
NIH Molecular Libraries Probe Centers Network [MLPCN]
Assay Submitter (PI): Wei Zheng and Yosef Shiloh
Ataxia-telangiectasia (A-T) is a devastating and progressive disease for which, there is no cure. Although A-T is a multisystem disease, it is stereotyped characterized by its neurological symptoms such as truncal ataxia, due to cerebellar cortical degeneration of the Purkinje and granule cells. Other symptoms of A-T are telangiectasias (dilated blood vessels), primary immunodeficiency, marked sensitivity to ionizing radiation (IR), chromosomal instability and predisposition to cancer.
The underlying genetic cause of A-T is null mutations in the ATM (A-T mutated) gene. ATM is a nuclear serine/threonine kinase that functions as a master regulator of the cellular responses to double strand breaks (DSBs) in the DNA. Upon activation by DSBs, ATM phosphorylates a plethora of downstream targets, including KAP-1 on […]. KAP-1 phosphorylation occurs shortly in response to DSBs and mediates global chromatin relaxation, which facilitates DSB repair. To screen for small molecules that will compensate for the loss of ATM in cells derived from A-T patients, we monitored KAP-1 phosphorylation as a readout for ATM-like activity using an AlphaLISA assay. This secondary assay omits NCS, which creates double-stranded DNA breaks.
Step,Parameter,Value,Description
1. Cell Plating, 3 ul, 500 cells/well in OPTI-MEM, 1% FBS, 1% Pen/Strep
3. Library compounds, 23 nl, 76.7 - 0.61uM dilution series final concentration
4. Incubation, 60 min, 37C, 5% CO2, 95% humidity
6. Incubation, 30 min, 37C, 5% CO2, 95% humidity
7. Reagent, 1 ul, Premixed detection reagents and lysis buffer
8. Reagent, 1 ul, 0.6% Antifoam A
9. Incubation, 6 hr, 25C, 95% humidity
10. Readout, EnVision, EnVision plate reader. AlphaScreen 1536-well protocol
Cells were plated using medium-binding white solid-bottom tissue culture treated Kalypsys plates. Multidrop dispense of 3 uL of F2112 (hTERT immortalized A-T patient fibroblast cells). Detection reagent and lysis buffer was 3.75nM Rab-a-pKAP1 antibody bound to 75 ng/ul AlphaScreen SA donor bead, 3.75 nM Biot-M-a-KAP1 antibody bound to AlphaLISA protein A acceptor bead, 0.5x protease inhibitor cocktail and 0.25x PerkinElmer lysis buffer. EnVision protocol for 1536-well AlphaScreen read (30ms excitation, 100ms read), about 10 min/plate.
Potency is read from the fitted curve at half-maximal effect.

**Q.** For `CC(C)c1ccc(-n2c(O)c(C=NC(CCS(C)=O)C(=O)O)c(=O)[nH]c2=S)cc1` (stereo not drawn), which “activation” value is on record?
**A.** Its value is -11.9% (inactive).

**Q.** With `COC(=O)C1=C(c2ccc(OCc3ccccc3)cc2)C[C@@H]2CC[C@H]1N2C(=O)NCc1cccc(C(F)(F)F)c1` as the compound, how does the Potency read?
**A.** Its Potency is 4.12 µM (active).

**Q.** With `Cc1ccc(C)c(NP(=O)(Oc2ccccc2)Oc2ccccc2)c1` as the compound, how does the “activation” value read?
**A.** The value was 13.9% (inactive).

**Q.** For `CCN(CC)S(=O)(=O)c1cccc(N=Nc2c(O)n(CC)c(=S)n(CC)c2=O)c1`, which Potency is on record?
**A.** The Potency was 18.4 µM (active).

**Q.** For `Cc1cc(O)c2c(c1)C(=O)C13C(=C2O)C(=O)[C@H]2[C@@H](O)[C@@H]1[C@H]1[C@H](O)[C@@H]3C(=O)C3=C(O)c4c(O)cc(C)cc4C(=O)C312` (stereo partly drawn), which “activation” value is on record?
**A.** Its value is 10.8% (inactive).

**Q.** With `Cc1ccc(-n2c(O)c(C=NCC3CCCO3)c(=O)[nH]c2=O)c(C)c1` (stereo not drawn) as the compound, how does the “activation” value read?
**A.** The value was 12.2% (inactive).

**Q.** For `C/C=C/c1ccc2c(c1)OCO2`, which “activation” value is on record?
**A.** The value was 58.1% (inactive).

**Q.** With `CC1(C)C[C@H]2C=C(C=O)[C@]3(C=O)C[C@]3(C)[C@H]2C1` as the compound, how does the “activation” value read?
**A.** The value was -1.69% (inactive).

**Q.** With `CCc1ccc(N2C(=O)NC(=O)/C(=C\C=C\c3ccco3)C2=O)cc1` as the compound, how does the “activation” value read?
**A.** The value was -11% (inactive).

**Q.** With `O=C1Nc2ccccc2C1Cc1nc2ccccc2c(=O)n1-c1ccccc1` (stereo not drawn) as the compound, how does the “activation” value read?
**A.** The value was 16.9% (inactive).

**Q.** For `CCN1C(=O)N(CC)C(=O)C2(Cc3ccccc3N3CCN(c4ccccc4)CC32)C1=O` (stereo not drawn), which “activation” value is on record?
**A.** Its value is -9.68% (inactive).

**Q.** Which “activation” value does the source give for `CN1CCN(c2ccc([N+](=O)[O-])c3no[n+]([O-])c23)CC1` here?
**A.** Its value is 3.23% (inactive).

**Q.** With `S=c1[nH]nc(Cn2c(-c3ccccn3)nc3ccccc32)n1-c1ccc2c(c1)OCCO2` as the compound, how does the Potency read?
**A.** The Potency was 41.2 µM (active).

**Q.** With `CCCCC(=O)N/N=C/c1c(O)n(CCC2=CCCCC2)c(=O)[nH]c1=O` as the compound, how does the Potency read?
**A.** The Potency was 14.6 µM (active).

**Q.** With `CN1CCCC(C(O)(c2ccccc2)c2ccccc2)C1` (stereo not drawn) as the compound, how does the “activation” value read?
**A.** Its value is 18.6% (inactive).

**Q.** With `Cc1cccc(N2C(=O)NC(=O)/C(=C\C=C\c3ccco3)C2=O)c1` as the compound, how does the “activation” value read?
**A.** Its value is 0% (inactive).

**Q.** Which “activation” value does the source give for `Cc1nc2ccccc2c(=O)n1-c1ccc(F)cc1F` here?
**A.** The value was 33.3% (inactive).

**Q.** For `CCN(CC)S(=O)(=O)c1ccc(C(=O)NC2CN3CCC2CC3)cc1` (stereo not drawn), which “activation” value is on record?
**A.** Its value is -4.35% (inactive).

From PubChem BioAssay AID493201 (National Center for Advancing Translational Sciences (NCATS), 2011)
